Screens: PubChem, Center for Chemical Genomics, University of Michigan
Shown is part of a subset that was picked to be rich in hits.
Dicer processing: human Dicer pre-microRNA cleavage inhibition | Q9UPY3 | cat-ELCCA pre-miR-21 Dicer processing, chemiluminescence; hits give high values | z-score at 25 µM | 6% of 47,000 active | AID 1347074; in the data active = z-score above about 3, passing the limit was not always enough;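 also: plate controls were vehicle for no effect and no enzyme for full effect; higher signal means more uncleaved substrate so more Dicer inhibition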
Starred values were filed as active, the others as inactive.

For N#Cc1ccc(CSc2ccccc2NC2OC(=O)c3ccccc32)cc1 (stereo unspecified) the results were Dicer processing 3.2.
For CCc1nc(SCC(=O)c2ccc(F)cc2)n[nH]1 the results were Dicer processing 3.2.
Screening Cc1cccc(Cl)c1NC(=O)CC#N returned Dicer processing 3.9*.
For CC(C)COC(=O)c1ccc2c(c1)C1C=CCC1C(c1ccc(F)cc1)N2 (stereo unspecified) the results were Dicer processing 0.97.
Screening OCc1nc2ccccc2n1CC(O)COc1ccc(Br)cc1 (stereo unspecified) returned Dicer processing -2.4.
`CCC(C)OC(=O)Cn1nnc2sc3c(c2c1=O)CCC(C)C3` (stereo unspecified) gave Dicer processing 2.
Screening CC1c2snnc2-c2cc(Cl)ccc2S1(=O)=O (stereo unspecified) returned Dicer processing 0.19.
For O=C(O)CN1C(=O)c2cccc3cc([N+](=O)[O-])cc(c23)C1=O the results were Dicer processing 2.9.
Screening Cc1c(NC(=O)c2ccco2)cc2c(c1[N+](=O)[O-])C(C)(C)CC2(C)C returned Dicer processing -0.47.
Cc1cnc(NC(=O)c2ccc3c(c2)OCO3)s1 was read as Dicer processing 1.6.
For O=C(CCc1nc(-c2ccc(Cl)cc2)no1)NNC(=O)c1ccccc1-n1cccc1 the results were Dicer processing -0.85.
CCN(CC)CCn1c(NCc2ccccn2)nc2ccccc21 was read as Dicer processing 1.7.
Screening CCOc1ccc(C2C(C(=O)OCCOC)=C(C)NC3=C2C(=O)CC(C)(C)C3)cc1 (stereo unspecified) returned Dicer processing 0.7.
O=C(Nc1ccncc1[N+](=O)[O-])c1cccs1 was read as Dicer processing 3.5*.
Screening CNNC(=S)Nc1ccc(Cl)cc1 returned Dicer processing 0.59.
c1ccc(-c2nc3c4c5c(sc4ncn3n2)CCCC5)cc1 was read as Dicer processing 1.2.
For CCOCCOC(=O)C1=C(C)NC2=C(C(=O)CC(c3cccs3)C2)C1c1ccc(OC)c(O)c1 (stereo unspecified) the results were Dicer processing -0.96.
CC(=O)NOC(=O)c1c(-c2c(Cl)cccc2Cl)noc1C was read as Dicer processing 0.86.
`Clc1ccc(-c2nnc(N3CCOCC3)o2)cc1Cl` gave Dicer processing -0.28.
CCOC(=O)C1=C(C)Nc2nnnn2C1c1ccc(OCc2ccccc2)c(OC)c1 (stereo unspecified) was read as Dicer processing 2.9.
`N#Cc1c(NC(=O)c2ccccc2)sc2c1CCCCC2` gave Dicer processing 3.2*.
For COC(=O)n1c(=O)oc2cc(Cl)ccc21 the results were Dicer processing 1.4.
Cc1nnc(SCC(=O)Nc2ccc(F)c(Cl)c2)s1 was read as Dicer processing -0.78.
O=C(CSc1nnc(SCc2cccc(C(F)(F)F)c2)s1)N1CCC(C(F)(F)F)CC1 was read as Dicer processing -0.82.
c1ccc(CN2CN(CC3CCCO3)c3nc4ccccc4n3C2)cc1 (stereo unspecified) was read as Dicer processing -1.6.
Screening c1ccc(CN2CCCN(Cc3ccccc3)C2c2ccco2)cc1 returned Dicer processing 1.2.
Screening O=S(=O)(c1cc(Br)c(Br)s1)N1CCCC1 returned Dicer processing 3.1*.
`O=c1c(-c2ccccc2)c(C(F)(F)F)oc2c(CN3CCOCC3)c(O)ccc12` gave Dicer processing -0.24.
For COc1cc(C(=O)N2C(C)CCCC2C)cc(OC)c1OC (stereo unspecified) the results were Dicer processing -0.69.
For COc1ccc(-c2noc(CSc3nc4ccc(C)cc4[nH]3)n2)c(OC)c1 the results were Dicer processing 0.42.
For Cc1nnc(Nc2ccc(C)c(C)c2)s1 the results were Dicer processing 7.8.
For COc1cccc(-c2cc3nc(C(F)(F)F)cc(-c4cccs4)n3n2)c1 the results were Dicer processing -3.
CCOC(=O)Cn1c(-c2ccccn2)nc2ccccc21 was read as Dicer processing -0.59.
Screening CCCCNc1c([N+](=O)[O-])c(=O)sc2ccccc12 returned Dicer processing 7*.
Screening Cc1csc(NC(=O)Nc2ccc(Cl)cc2Cl)c1 returned Dicer processing 0.62.
`Cc1nnc(N2C(=O)C(=O)/C(=C(/O)c3ccccc3)C2c2ccccc2)s1` (stereo unspecified) gave Dicer processing 1.5.
`O=c1[nH]c(=O)n(-c2ccccc2)c2c1CN(Cc1ccco1)CN2` gave Dicer processing 0.98.
CCC(O)(c1ccccc1)c1ccccc1N (stereo unspecified) was read as Dicer processing -4.4.
`Cn1c(-c2ccc(F)cc2)cnc1NCc1ccccc1Cl` gave Dicer processing 2.1.
O=C(Cc1ccc(Cl)cc1)c1ccc(O)cc1 was read as Dicer processing 0.6.
Screening CC(C)(C)OC(=O)N/N=C\c1cccc2ccccc12 returned Dicer processing -1.2.
O=C(NC(CO)C(=O)O)c1ccccc1 (stereo unspecified) was read as Dicer processing 2.1.
`Cc1cnc(NS(=O)(=O)c2ccccc2)c(Br)c1` gave Dicer processing -0.02.
For CCCOC(=O)C1=C(C)NC2=C(C(=O)CC(C)(C)C2)C1c1ccc(N(CC)CC)cc1 (stereo unspecified) the results were Dicer processing 0.92.
O=C(CCC(C(=O)O)N1C(=O)c2ccccc2C1=O)Nc1ccc2c(c1)COCO2 (stereo unspecified) was read as Dicer processing -1.8.
`CC1CN(C(=O)C2c3ccccc3Oc3ccccc32)CC(C)O1` (stereo unspecified) gave Dicer processing 2.
`CC1(C)CC(=O)C2=C(C1)Nc1ccccc1NC2c1ccc2c(c1)OCO2` (stereo unspecified) gave Dicer processing -0.62.
For O=C(NCCc1ccncc1)NC(=O)c1c(Cl)cccc1Cl the results were Dicer processing -0.66.
C=CC(=C)CC(NC)c1ccccc1 (stereo unspecified) was read as Dicer processing 1.5.
COc1cc(C2=NNC(=O)CC2)cc(OC)c1OC was read as Dicer processing -1.5.
For CCCC(Nc1ncnc2ccccc12)C(=O)O (stereo unspecified) the results were Dicer processing 0.39.
Cc1ccc(NC(=O)CCC(=O)O)cc1 was read as Dicer processing -0.07.
For O=C1CC(SCc2ccc(Cl)cc2)C(=O)N1c1ccccc1 (stereo unspecified) the results were Dicer processing -5.8.
`CN1CCN(Cc2c(O)ccc3c(=O)c(-c4ccccc4)coc23)CC1` gave Dicer processing 2.
`Cn1c(-c2ccc(F)cc2)cnc1NCc1cc(Cl)ccc1O` gave Dicer processing 5.6*.
Screening COC(=O)C1=C(C)N=c2s/c(=C/c3ccc(Cl)cc3)c(=O)n2C1c1ccc(OC)cc1 (stereo unspecified) returned Dicer processing 4.6*.
`Cn1c(-c2ccccc2)[n+](C)c2ccccc21` gave Dicer processing -1.6.
For CC1(C)NC(=O)N(CC(O)COc2ccccc2Cl)C1=O (stereo unspecified) the results were Dicer processing 0.98.
CCOCCn1c(=O)c2c(nc3n2CCCCN3c2ccc(OCC)cc2)n(C)c1=O was read as Dicer processing 0.36.
`O=S1(=O)/N=C(/O)c2ccccc2Sc2ccccc21` gave Dicer processing 3.5*.
Screening O=S(=O)(O)c1ccc2nc(-c3ccccc3)[nH]c2c1 returned Dicer processing 0.87.
`CC(C)(C)c1ccc(S(=O)(=O)N(C(=O)c2ccncc2)c2ccc3oc(=O)sc3c2)cc1` gave Dicer processing 6.7*.
`COc1cccc(C(=O)Nc2nnc(C(F)(F)C(F)(F)C(F)(F)F)s2)c1` gave Dicer processing -1.1.
